HT1080 IDH1KD tx – qHTS for induction of synthetic lethality in tumor cells producing 2HG: qHTS for the HT-1080-IDH1KD cell line; HT-1080 IDH1 knockdown viability, ATP luminescence, 48 h; hit rate 2% among 360,000; AID 686971, 2013; Potency, µM (series often up to 46.1 µM), actives largely listed as cytotoxic
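HT-1080-IDH1KD cells (IDH1 knocked down), 750/well in RPMI with 5% FBS, treated with compound 48 h at 37 degrees C. Viability by CellTiter-Glo luminescence, normalised to DMSO and no-cell wells; concentration-response curves classed.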
IL-1B inflam inh – qHTS for Inhibitors of Inflammasome Signaling: IL-1-beta AlphaLISA Primary Screen | THP-1 LPS/ATP IL-1B secretion, AlphaLISA, 16 h; stronger effect = lower value | activity change, % at 57.5 µM | hit rate 4.7% among 360,000; in the data active = activity change below about -50%; inconclusive = mostly about -30% to -49%
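THP-1 cells pretreated 1 hr with compounds (up to 57.5 uM final), then stimulated with LPS (250 ng/mL final) plus ATP (1.25 mM final); secreted IL-1B measured by AlphaLISA after 16 hr, decreased signal indicating inhibition.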
TDP1 cell noCPT – qHTS for Inhibitors of human tyrosyl-DNA phosphodiesterase 1 (TDP1): qHTS in cells in absence of CPT. DT40 Tdp1-/- hTDP1 cells, no CPT, ATP luminescence, 48 h. Potency, µM (titrated, usually from 46.2 µM), actives largely listed as inhibitors. hit rate 15% among 420,000; note: nearly all actives have a fitted effect of over 55% in size
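Compound effects on proliferation are scored in DT40 Tdp1-/-;hTDP1 cells in the absence of CPT. ATP levels (CellTiter-Glo luminescence) are recorded after a ≥48 hr, 37 °C incubation.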
DT40 TDP1 CPT – qHTS for Inhibitors of human tyrosyl-DNA phosphodiesterase 1 (TDP1): qHTS in cells in presence of CPT; Potency, µM (highest dose often 46.2 µM), most hits filed as inhibitors; chicken DT40 Tdp1-/-;hTDP1 cells + 20 nM CPT, ATP luminescence, 48 h; AID 686979, 2013; hit rate 12% among 420,000; note: nearly all actives have a fitted effect of over 55% in size
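Chicken DT40 Tdp1-/- cells stably complemented with human TDP1 were seeded at 400 cells/well in medium containing 20 nM camptothecin, exposed to pin-transferred compounds, and grown at 37 °C for at least 48 hr. Viability was read as ATP luminescence.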
HT1080NT lethal – qHTS for induction of synthetic lethality in tumor cells producing 2HG: qHTS for the HT-1080-NT fibrosarcoma cell line; HT-1080-NT fibrosarcoma viability, CellTiter-Glo ATP luminescence, 48 h; Potency, µM (highest dose often 46.1 µM), actives largely listed as cytotoxic; hit rate 1.6% among 360,000; AID 686970, 2013;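 note: NT is the 2HG producing partner of a matched IDH1 knockdown line; nearly all actives have a fitted effect of over 55% in size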
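HT-1080-NT fibrosarcoma cells (2HG-overproducing), 750 cells/well in RPMI with 5% FBS, dosed after 2 h and incubated 48 h at 37C. CellTiter-Glo luminescence normalized to DMSO and no-cell wells; concentration-response curves fitted and classed.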
Of the large screens only hits and unclear results are named; the others gave an inactive call. Most compounds without a hit are left out; they make up all but 19% or so of the library. Unless noted, calls come from the whole dose curve; as a rule, active = well fitted curve in the direction sought with a large enough effect; inconclusive = small, poorly fitted or top-dose-only effect, or another doubt; inactive = no such curve, though single readings can be large; an effect the other way counts as inactive or inconclusive.

CCCNC(=O)c1c(N)n(-c2cc(OC)cc(OC)c2)c2nc3ccccc3nc12	IL-1B inflam inh -55.2, TDP1 cell noCPT inconclusive, DT40 TDP1 CPT inconclusive
COc1ccc(-c2nc(SC(C)C(=O)NCC3CCCO3)n[nH]2)cc1 (stereo unspecified)	HT1080 IDH1KD tx inconclusive, TDP1 cell noCPT 9.2µM, DT40 TDP1 CPT 8.2µM, HT1080NT lethal inconclusive
CCN(CC(=O)Nc1ccccc1C(F)(F)F)C(=O)CCc1ccccc1	none
CC(Sc1ccc(Cl)cc1)C(=O)NNC(=O)c1ccccc1O (stereo unspecified)	HT1080 IDH1KD tx inconclusive, TDP1 cell noCPT 7.3µM, DT40 TDP1 CPT 16µM, HT1080NT lethal inconclusive
COc1ccc(N(C(=O)c2ccccc2)S(=O)(=O)c2cccs2)cc1	HT1080 IDH1KD tx inconclusive, TDP1 cell noCPT 21µM, DT40 TDP1 CPT inconclusive, HT1080NT lethal 16µM
COc1ccc(NC(=O)COC(=O)c2ccc(Cl)c(S(N)(=O)=O)c2)c([N+](=O)[O-])c1	none
COc1ccc(-n2c(SC(C)C(=O)Nc3ccc(NC(C)=O)cc3)nc3ccccc3c2=O)cc1OC (stereo unspecified)	none
COc1ccccc1NC(=O)c1cc(C)nc2ccccc12	TDP1 cell noCPT inconclusive
COc1ccc(N2CCN(C(c3ccccc3OC)c3nnnn3C3CCCC3)CC2)cc1 (stereo unspecified)	IL-1B inflam inh inconclusive, TDP1 cell noCPT 20.6µM, DT40 TDP1 CPT 23.1µM
Cc1ccc(CNC(=O)C2CC(c3ccc(C(F)(F)F)cc3)=NO2)o1 (stereo unspecified)	TDP1 cell noCPT 7.3µM, DT40 TDP1 CPT 12µM
Cc1onc(-c2ccccc2)c1C(=O)Nc1sc2c(c1C#N)CCC2	HT1080 IDH1KD tx inconclusive, TDP1 cell noCPT inconclusive, DT40 TDP1 CPT 29µM, HT1080NT lethal 13µM
OCCCn1c(CCNc2nc(-c3ccc(F)cc3)cs2)nc2cc(C(F)(F)F)ccc21	IL-1B inflam inh -69, TDP1 cell noCPT inconclusive, DT40 TDP1 CPT inconclusive
COc1cc(C(=O)Nc2ccccc2N2CCCCC2)cc(OC)c1OC	TDP1 cell noCPT 21µM, DT40 TDP1 CPT inconclusive
Cc1[nH]c2ccc(C(=O)NCCN3CCOCC3)cc2c1C	none
O=[N+]([O-])c1ccc(C(O)CN=Cc2ccc(O)cc2O)cc1 (stereo unspecified)	HT1080 IDH1KD tx 8.2µM, TDP1 cell noCPT inconclusive, DT40 TDP1 CPT 23.1µM, HT1080NT lethal 11.6µM
CC1CC(C)CN(S(=O)(=O)c2ccc(NC(=O)c3ccc(=O)[nH]c3)cc2)C1 (stereo unspecified)	HT1080 IDH1KD tx 5.2µM, TDP1 cell noCPT 2.9µM, DT40 TDP1 CPT 3.3µM, HT1080NT lethal 5.8µM
FC(F)(F)c1cccc(Sc2cc(C(F)(F)F)nc(-c3ccccn3)n2)c1	TDP1 cell noCPT 21µM, DT40 TDP1 CPT 18µM
COc1ccc(C(=O)C2CCCN(C(=O)c3ccc4cc[nH]c4c3)C2)c(C)c1 (stereo unspecified)	TDP1 cell noCPT inconclusive, DT40 TDP1 CPT 16µM
COc1cc(C(=O)NCC(c2cccs2)N2CCOCC2)ccc1OCc1ccccc1 (stereo unspecified)	TDP1 cell noCPT inconclusive, DT40 TDP1 CPT inconclusive
Cc1[nH][nH]c(=O)c1C(c1ccccc1[N+](=O)[O-])C(C#N)C#N (stereo unspecified)	IL-1B inflam inh -146, DT40 TDP1 CPT inconclusive
CCOC(=O)[C@]12CCCC=C1N(Cc1ccccc1)C(=O)[C@H](CC(=O)NCCCCc1ccccc1)C2	HT1080 IDH1KD tx inconclusive, TDP1 cell noCPT inconclusive, DT40 TDP1 CPT inconclusive
COc1cc(NC(=O)CSc2nnc3c(C)cc4c(C)ccc(C)c4n23)c(C(=O)O)cc1OC	none
COc1cccc2c1OC1(C)CC2NC(=O)N1c1cccc(C(=O)N2CCN(c3ccccn3)CC2)c1 (stereo unspecified)	TDP1 cell noCPT inconclusive
CCc1ccc(/C=C2\SC(=S)N(CCCC(=O)N(CCO)c3ccccc3)C2=O)cc1	HT1080 IDH1KD tx inconclusive, IL-1B inflam inh -70.3, TDP1 cell noCPT 16.4µM, DT40 TDP1 CPT inconclusive, HT1080NT lethal inconclusive
Cc1ccccc1C(=O)N1CCN(c2ccc(NC(=O)c3ccc4c(c3)OCCO4)cc2)CC1	IL-1B inflam inh inconclusive, TDP1 cell noCPT 23µM, DT40 TDP1 CPT inconclusive, HT1080NT lethal inconclusive
COc1cccc(C(=O)NC(=S)Nc2ccccc2N2CCCC2)c1	TDP1 cell noCPT inconclusive, DT40 TDP1 CPT 23.1µM
COc1cccc(OC)c1C(=O)Nc1nc2c(s1)CCc1ccccc1-2	none (no result: HT1080 IDH1KD tx, IL-1B inflam inh, HT1080NT lethal)
Cc1cc(-c2cc(F)cc3c2OC(CNC(=O)CCn2cncn2)C3)ccc1F (stereo unspecified)	none (no result: HT1080 IDH1KD tx, IL-1B inflam inh, HT1080NT lethal)
